Data as given in PubChem BioAssay.
Calls of active or inactive are those of the source.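 How the source made its calls, unless noted: active means mean z-score across replicates of 1.96 or higher in either the MELAS or the Rieske mutant cell line; inactive means the rest.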

Assays:
[1] = sensitizers of A549 cells to miR-34 induction, primary screen, imaging, A549 dox-inducible miR-34, nuclei and caspase counts (AID 1347080;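 active means compounds whose cell count with miR-34 switched on is under 0.7 times the count with it off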); settings: A549 miR-34 inducible, Hoechst nuclei count, 48 h
[2] = survival rescue of mitochondrial mutant cells in low glucose, primary screen, MELAS cybrids, Rieske KO mouse fibroblasts, CellTiter-Glo (AID 1508586);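 further: z relative to plate mean and SD of compound and empty wells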
[3] = stronger effect = lower value, cell number ratio, induced over uninduced
[4] = measured here: relative caspase fold change +Dox/-Dox
[5] = measured here: total cells with miR-34 induction, stronger effect = lower value
[6] = measured here: total cells without miR-34 induction
[7] = MELAS cybrid survival, CellTiter-Glo 48 h, stronger effect = higher value
[8] = Rieske KO mouse fibroblast survival, CellTiter-Glo 72 h
Further: test concentration not given here.

Row | Structure (SMILES) | fold change [1, 3] | fold change [1, 4] | cell count [1, 5] | cell count [1, 6] | z-score [2, 7] | z-score [2, 8]
1 | CC(=O)c1cc([N+](=O)[O-])c(Sc2cccc(Cl)c2Cl)s1 | 0.882 (inactive) | 0.345 | 7980 | 9050 | -0.31 (inactive) | 0.849
2 | CC(O)[C@H]1C(=O)N2C(C(=O)OCOC(=O)C(C)(C)C)=C(SC3CN(C4=NCCS4)C3)C(C)[C@@H]12 (some centres not stated) | 0.943 (inactive) | 0.543 | 8990 | 9530 | -0.198 (inactive) | -0.552
3 | CC1CC(C(=O)O)C2CC[C@]3(C)C(=CC[C@H]4[C@@]5(C)CCC(O)C(C)(C)[C@@H]5CC[C@]43C)[C@H]2C1C (some centres not stated) | 0.867 (inactive) | 0.88 | 8220 | 9470 | -0.234 (inactive) | 0.804
4 | CCOC(=O)N1c2ccc(C(F)(F)F)cc2C(N(Cc2cc(C(F)(F)F)cc(C(F)(F)F)c2)C(=O)OC)CC1CC (configuration not stated) | 0.939 (inactive) | 0.794 | 8370 | 8920 | -0.304 (inactive) | 0.988
5 | N#CC(=Cc1ccc(O)c(O)c1)C(=O)NCc1ccccc1 | 0.901 (inactive) | 1.14 | 6440 | 7150 | -0.517 (inactive) | 0.15
6 | CC1C[C@H]2[C@@H]3CC(F)C4=CC(=O)C=C[C@]4(C)[C@]3(F)C(O)C[C@]2(C)[C@@]1(O)C(=O)CO (some centres not stated) | 0.843 (inactive) | 1.01 | 4530 | 5380 | -0.358 (inactive) | -0.303
7 | COc1ccc(CNCc2cccc3ccccc23)cc1 | 0.918 (inactive) | 0.638 | 8220 | 8960 | -0.404 (inactive) | -0.0397
8 | COc1cc(C=CC(=O)N2CCN(CC(=O)N3CCCC3)CC2)cc(OC)c1OC | 0.989 (inactive) | 0.412 | 8470 | 8570 | -0.177 (inactive) | -0.0197
9 | N#Cc1c(Oc2ccc(F)c(NC(=O)Cc3cccc(C(F)(F)F)c3)c2)ccc2nc(NC(=O)C3CC3)sc12 | 1.2 (inactive) | 0.284 | 2200 | 1840 | -0.453 (inactive) | 0.158
10 | CC1C(=O)O[C@H]2C(O)C34C5CC(C(C)(C)C)C36C(O)C(=O)O[C@H]6O[C@]4(C(=O)O5)[C@@]12O (some centres not stated) | 0.925 (inactive) | 1.45 | 7630 | 8250 | -0.353 (inactive) | -0.351
11 | O=C(O)CCCN1CCC(OC(c2ccc(Cl)cc2)c2ccccn2)CC1 (configuration not stated) | 0.967 (inactive) | 1.77 | 8100 | 8370 | 0.387 (inactive) | -0.496
12 | Cc1cc(Nc2nc(NC(C)c3ncc(F)cn3)ncc2Cl)n[nH]1 (configuration not stated) | 1.07 (inactive) | 1.17 | 1380 | 1290 | 0.54 (inactive) | -3.57
13 | CC(NC(=O)CCc1nc2ccccc2c(=O)[nH]1)c1ccccc1 (configuration not stated) | 0.914 (inactive) | 0.487 | 8620 | 9430 | -0.406 (inactive) | -0.138
14 | O=C(CSc1nc2c(c(=O)n1-c1ccccc1)SCC2)Nc1ccc(-c2ccccc2)cn1 | 0.945 (inactive) | 0.349 | 7310 | 7740 | -0.49 (inactive) | 0.404
15 | Cc1c(CN2CCN(C(=O)C(C)O)CC2)sc2c(N3CCOCC3)nc(-c3cnc(N)nc3)nc12 (configuration not stated) | 1.11 (inactive) | 0.549 | 2480 | 2230 | 2.06 (active) | -2.39
16 | CCc1c(Cl)c(O)c(Cl)c(O)c1C(=O)OC1C(C)OC(OCC2=CC=CCC(O)C(C)=CC(CC)C(O[C@@H]3OC(C)(C)C(OC(=O)C(C)C)C(O)C3O)C(C)=CC(C)=CC[C@H](C(C)O)OC2=O)C(OC)C1O (some centres not stated) | 0.841 (inactive) | 0.698 | 6980 | 8290 | -0.301 (inactive) | -0.0909

Row | Structure (SMILES) | fold change [1, 3] | fold change [1, 4] | cell count [1, 5] | cell count [1, 6] | z-score [2, 7] | z-score [2, 8]
17 | O=C(O)c1cc(I)ccc1NC(=O)C(Cc1ccccc1)NCc1ccccc1 (configuration not stated) | 0.835 (inactive) | 0.632 | 8450 | 10100 | -0.035 (inactive) | 1.09
18 | COc1cc(OC)c(C=CS(=O)(=O)Cc2ccc(OC)c(NCC(=O)O)c2)c(OC)c1 | 1.02 (inactive) | 0.641 | 1610 | 1580 | 0.468 (inactive) | -0.375
19 | CCC1C(=O)N(C)c2cnc(Nc3ccc(C(=O)NC4CCN(C)CC4)cc3OC)nc2N1C1CCCC1 (configuration not stated) | 1.18 (inactive) | 0.761 | 1360 | 1150 | 1.18 (inactive) | -1.35
20 | C[C@]12CC[C@H]3c4ccc(OC(=O)c5ccccc5)cc4CC[C@H]3[C@@H]1CCC2O (some centres not stated) | 0.921 (inactive) | 0.673 | 8340 | 9050 | -0.15 (inactive) | -0.151
21 | COc1cc(CCc2cc(NC(=O)c3ccc(N4CC(C)NC(C)C4)cc3)n[nH]2)cc(OC)c1 (configuration not stated) | 0.767 (inactive) | 0.948 | 4590 | 5980 | -0.509 (inactive) | -1.9
22 | CCCC(=O)O[C@@]1(C(=O)COC(C)=O)CC[C@H]2[C@@H]3CC(F)C4=CC(=O)C=C[C@]4(C)[C@]3(F)C(O)C[C@@]21C (some centres not stated) | 0.767 (inactive) | 1.77 | 5160 | 6730 | -0.0529 (inactive) | -0.145
23 | CCC(=O)O[C@@]1(C(=O)CCl)[C@@H](C)C[C@H]2[C@@H]3CCC4=CC(=O)C=C[C@]4(C)[C@]3(F)[C@H](O)C[C@@]21C | 0.838 (inactive) | 0.869 | 5560 | 6630 | -0.516 (inactive) | -0.656
24 | C[C@@H]1COc2c(N3CCN(C)CC3)c(F)cc3c(=O)c(C(=O)O)cn1c23 | 0.906 (inactive) | 0.634 | 8330 | 9190 | -0.0742 (inactive) | 0.213
25 | Cc1ccc(NCCCc2ccccc2)c(N)c1 | 0.882 (inactive) | 0.496 | 7500 | 8510 | -0.425 (inactive) | 0.263
26 | O=C(C=Cc1ccccc1)NC(NC(=S)Nc1ccc(Cl)cc1)C(Cl)(Cl)Cl (configuration not stated) | 0.995 (inactive) | 0.524 | 2510 | 2520 | -0.431 (inactive) | -0.459
27 | CC(NC(=O)C(Cc1ccccc1)NC(=O)OCc1ccccc1)C(=O)CF (configuration not stated) | 0.911 (inactive) | 0.415 | 8780 | 9640 | -0.389 (inactive) | -0.551
28 | C[C@]1(C(=O)Nc2ccc(F)nc2)CCCN1c1nc(Nc2cc(C3CC3)[nH]n2)c2cccn2n1 | 1.01 (inactive) | 0.776 | 2100 | 2080 | -0.348 (inactive) | -2.24
29 | CC(C)N(CC1OC(n2cnc3c(N)ncnc32)C(O)C1O)C1CC(CCc2nc3ccc(C(C)(C)C)cc3[nH]2)C1 (configuration not stated) | 0.923 (inactive) | 0.796 | 8950 | 9700 | -0.166 (inactive) | -0.146
30 | Cc1cc(OCCCS(C)(=O)=O)cc(C)c1-c1cccc(COc2ccc3c(c2)OCC3CC(=O)O)c1 (configuration not stated) | 0.928 (inactive) | 0.766 | 7480 | 8070 | -0.428 (inactive) | 0.0224
31 | O=NO | 0.914 (inactive) | 1.01 | 8730 | 9550 | -0.254 (inactive) | -0.15
32 | CC(C)NCC(C(=O)N1CCN(c2ncnc3c2C(C)CC3O)CC1)c1ccc(Cl)cc1 (configuration not stated) | 1.1 (inactive) | 0.724 | 7580 | 6900 | -0.408 (inactive) | 0.0437
